# Bioassay records deposited in PubChem BioAssay by several laboratories.
# Hits are enriched below; roughly 1% of the tested compounds scored in any of these assays.
# Mtb hypoxia rep: PubChem AID 1159583; M. tuberculosis hypoxia-regulated fluorescent reporter, fluorescence; fluorescence inhibition, % (test concentration not listed); hit rate 0.1% among 300,000; in the data active = fluorescence inhibition mostly above about 23%, no sharp cut-off; inactive = mostly below about 17%
# FadD28 FP inh: inhibitors of FadD28 bisubstrate probe binding, primary screen, biochemical, fluorescence polarization, single point; Mycobacterium tuberculosis FadD28 fatty-acid-AMP ligase; inhibition, % at 12.5 µM; hit rate 0.22% among 360,000; in the data active = inhibition above about 8.5%, passing the limit was not always enough
# TcdB inh: TcdB glycohydrolase inhibitors, primary screen, biochemical, single point, plate reader | Toxin B (Clostridioides difficile), P18177 | TcdB glycohydrolase enzymatic assay | inhibition, % at 9.99 µM | hit rate 0.24% among 350,000 | AID 652162, 2013; in the data active = inhibition above about 10%
# BioA inh: M. tuberculosis BioA enzyme inhibitors, primary screen, biochemical, plate reader, single point, HTS. 7,8-diaminopelargonic acid synthase BioA (Mycobacterium tuberculosis). purified M. tuberculosis BioA enzyme. inhibition, % at 9.99 µM. hit rate 0.096% among 360,000; in the data active = inhibition above about 40%
# PrP UTR inh: inhibition of PrP 5' UTR reporter expression. inhibition, % (test concentration not listed). hit rate 0.35% among 340,000. cell-based PrP 5' UTR mRNA reporter, plate reader. AID 488862, 2010; in the data active = inhibition above about 52%; also: 0 = median of the neutral control wells
# SSB-PriA inh: inhibitors of Klebsiella pneumoniae PriA binding to SSB C-terminal tail, primary screen, biochemical, AlphaScreen. hit rate 0.6% among 430,000. PriA–SSB C-terminal tail interaction (Klebsiella pneumoniae). AlphaScreen SSBct-PriA binding, biotinylated peptide. inhibition, % at 33 µM; in the data active = inhibition mostly above about 37%, no sharp cut-off; inactive = mostly below about 20%;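 also: plate controls were negative control peptide for no effect and reference peptide for full effect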
# An asterisk follows results filed as active; i = inactive; . = no result shown; ! = not active in a repeat.
SMILES,Mtb hypoxia rep,FadD28 FP inh,TcdB inh,BioA inh,PrP UTR inh,SSB-PriA inh
COc1cnc(-c2ccccn2)nc1N1CCOCC1,.,.,.,.,.,156.0*
CCOc1ccccc1N1CCN(C2=C(NS(=O)(=O)c3cccs3)C(=O)c3ccccc3C2=O)CC1,-1.7,13.8*,.,-2.7,-17.6,79.5
O=C(NCCOC(=O)c1cccs1)c1cccnc1,-4.2,-2.7,.,-1.3,-0.1,-1.7
O=C(NCC(c1ccc(F)cc1)N1CCOCC1)c1cccc(C(F)(F)F)c1 (stereo unspecified),.,.,.,.,.,-12.0
CCOc1cc(/C=N/NC(=O)c2cccnc2)ccc1O,.,0.2,3.2,40.6*,-12.2,.
CCCN1CCCc2cc(CCNC(=O)COCC)ccc21,.,.,.,.,.,51.0
CS(=O)(=O)N1CCN(c2ccccc2NC(=S)NC(=O)c2ccco2)CC1,-4.6,-2.6,-1.4,-1.4,-0.9,0.7
Cn1nc([N+](=O)[O-])nc1Sc1cccc2cccnc12,-3.7,-1.2,0.0,.,-19.1,78.2*
C(=C\c1nc(-c2ccccc2)no1)/c1ccccc1,.,-2.0,0.2,6.9,-92.4,-53.9
Cc1ccc(NC(=O)CN(C)C(=O)CSc2nc(C)cs2)cc1,15.9,-1.1,1.6,.,-11.2,-4.3
Cc1ccccc1NC(=O)COC(=O)c1cc(S(=O)(=O)N2CCOCC2)ccc1C,32.5*,-1.9,-1.1,-1.8,-25.4,3.4
CC[C@H](C)[C@@H]1NC(=O)c2cc([N+](=O)[O-])cc(I)c2NCC[C@@H](C(N)=O)NC(=O)[C@H](CCCN=C(N)N)NC1=O,5.8,.,10.2*,.,.,18.4
COc1cc(OC)cc(-c2cc3nc(C)c(CCC(=O)NC(C)CCc4ccco4)c(C)n3n2)c1 (stereo unspecified),-2.7,-4.3,.,-1.4,0.9,4.5
S=c1[nH]nc(-c2ccccn2)n1/N=C/c1cccs1,.,0.9,4.0,.,-15.5,.
CCOC(=O)N1CCN(S(=O)(=O)c2ccc(C(=O)NNc3nc4c(C)cc(C)cc4s3)cc2)CC1,-8.5,15.0*,0.8,-1.1,.,-5.6
COc1cc(N=Nc2ccc3ccccc3c2)ccc1O,-3.5,-0.5,-0.1,1.2,-90.9,81.7
COc1cccc(-c2c(-c3cc(OC)cc(OC)c3)n(C)c3ccc(-c4cnc(OC)nc4)cc23)c1,15.4,-0.8,.,-2.1,-17.7,-14.1
O=C(NCCSCc1ccc(Cl)cc1Cl)c1ccc(CN2CCOCC2)cc1,.,43.1*,0.7,1.0,-11.4,-16.1
O=[N+]([O-])c1cc(F)c(N2CCCC2)cc1N1CCc2ccccc2C1,.,.,.,.,.,32.8
O=C(N/N=C/c1cc(Br)c(Br)o1)c1ccc2c(c1)OCCO2,.,-4.1,-0.2,0.1,-92.9,i
O=C1/C(=C/c2cccnc2)SC(=S)N1CCc1ccccc1,9.5,-1.5,0.0,.,-17.6,-1.4
CC1(c2ccccc2Cl)NC(=O)N(CC(=O)c2ccc3c(c2)OCO3)C1=O (stereo unspecified),8.0,-2.0,-2.2,0.4,-19.9,5.0
O=C1NC(c2ccccn2)Nc2sc3c(c21)CCC3 (stereo unspecified),-0.6,-4.1,.,.,-52.3,81.0*
CCn1c(=O)c(C(=O)NCc2cccnc2)c(O)c2ccccc21,7.9,0.0,.,-0.1,-3.7,-11.8
CCCNC(=O)C[C@H]1CC[C@H]2[C@H](COc3ccc(NC(=O)c4ccc5c(c4)OCO5)cc3C(=O)N2C)O1,.,.,0.9,-0.2,.,.
SMILES,Mtb hypoxia rep,FadD28 FP inh,TcdB inh,BioA inh,PrP UTR inh,SSB-PriA inh
O=C(O)c1cccc(-c2ccc(/C=c3\sc4nc5ccccc5n4c3=O)o2)c1,.,.,.,.,.,-6.3
NS(=O)(=O)c1cccc(NS(=O)(=O)c2ccc(/C=C/C(=O)OCC(=O)c3ccccc3)cc2)c1,14.3,10.4*,0.3,-0.9,-19.4,10.1
Cc1cccc(NC(=O)NCc2ccc3c(c2)cc(C)n3C)c1,9.8,-3.6,-0.8,1.0,2.2,45.9*
O=C(Nc1nc(-c2ccccn2)cs1)C1CC(=O)N(c2ccc3c(c2)OCCO3)C1 (stereo unspecified),-1.1,-1.6,-0.6,-5.3,2.4,78.0*
CC(=NNC(=O)c1c([N+](=O)[O-])c(C)nn1C)c1ccc(NC(=O)C2CCCC2)cc1,1.0,.,.,.,.,-0.8
O=C(Nc1ccc([N+](=O)[O-])cc1)Nc1ccc(OC(F)F)c(Cl)c1,-5.7,12.5*,.,.,-13.3,-5.1
Cc1cc(C)cc(C(=O)Nc2ccc(-c3ccc4nnc(-c5ccccn5)n4n3)cc2)c1,.,.,.,.,.,67.0*
COc1cnc(-c2ccccn2)nc1Oc1ccc(Cl)c2ccccc12,10.5,1.4,.,-0.7,8.9,0.4
CCOc1ccc2c(ccc(/C=C/c3cc(C)c4cccnc4c3O)[n+]2C)c1,.,15.8*,.,.,19.4,95.9
COc1c2ccoc2c(OCC=C(C)C)c2oc(=O)ccc12,3.6,1.9,-0.6,0.0,-2.3,-7.0
CNC(=O)N(O)C1N(N=Cc2ccc(C)cc2)C(=S)SC1(C)C (stereo unspecified),17.2,.,.,.,.,0.8
Cc1cccc2sc(N(CCCn3ccnc3)C(=O)c3ccco3)nc12,.,.,.,.,.,45.0*
CCCCn1c(=O)[nH]c(=O)c2c1nc(-c1ccc(-c3ccc(F)cc3)o1)n2C,36.8*,.,0.4,.,.,4.1
O=c1c(SCc2cccc([N+](=O)[O-])c2)nccn1-c1ccc(Br)cc1,.,.,.,.,.,11.0
CC(C)C(c1nnnn1C1CCCC1)N1CCCCC1 (stereo unspecified),.,0.5,.,-3.3,-5.4,-20.5
COc1ccc(OC)c(-c2cc(C(=O)NCC#CCOc3ccc4c(c3)OCO4)n(C)n2)c1,.,.,.,.,.,53.0*
Cc1ccc(S(=O)(=O)/N=C2/NC(=O)/C(=C/c3cc([N+](=O)[O-])ccc3O)S2)cc1,.,33.2*,-10.8,0.4,0.8,.
CSc1ccccc1C(=O)Nc1cc(C)nn1-c1nc2c(cnn2-c2ccc(F)cc2)c(=O)[nH]1,.,.,.,.,.,41.0*
CCN(CC)CCN(C(=O)c1ccc(C(=O)c2ccccc2)cc1)c1nc2c(OC)cccc2s1,3.2,-3.7,0.9,-1.0,-29.8,37.0*!
CC(C)[C@H](NC(N)=O)C(=O)NCCc1ccc(Cl)cc1,6.9,-2.0,0.4,.,-13.7,38.8*
Cc1ccc(CSc2nc3nc(C)cc(C)c3c(=O)[nH]2)cc1,-3.2,-1.0,13.1*,-0.9,-9.6,-6.2
O=C(NCCCn1ccnc1)C(=O)NCC1OCCN1C(=O)c1ccc2c(c1)OCO2 (stereo unspecified),.,.,.,.,.,71.0*
O=C(CNC(=O)c1ccc(OC(F)F)cc1)NC1CCCc2ccccc21 (stereo unspecified),13.6,-0.4,0.4,-0.6,-10.8,-20.3
Cc1ccc(SC[C@H](Cc2ccccc2)N2CCN(CCc3ccccc3)CCC2=O)cc1,.,-1.4,0.5,-0.5,3.2,29.3
COc1ccccc1CN1CC[C@@H]2[C@H](CO)Nc3ccc(-c4cccc(C(=O)N(C)C)c4)cc3[C@@H]21,.,.,1.3,10.5,.,.
CS(=O)(=O)c1ccc(C(=O)Nc2nnc(C3CCCO3)o2)cc1 (stereo unspecified),.,.,.,.,.,-1.0
CCOC(=O)c1ccc(NC(=O)Cn2c(-c3nnc(C)o3)cc3ccccc32)cc1,.,.,.,.,.,-6.0
